Changes are numbered by the printed parent chain.

The text below walks through data of PMC8384837, “Expanding the binding specificity for RNA recognition by a PUF domain”.

What all share (experiment): yeast three-hybrid, YBZ-1, SC-Leu-His + 0.5 mM 3-AT, 4 days
Details in all cases: tags: N-Gal4 AD-HA kept; label: inside an RPR1-promoter hybrid RNA with tandem MS2 sites; ssRNA

Test [1] deals with PUM1 PUF domain R5-KAL (Homo sapiens, UniProt Q14671 828-1176, C1007K;R1008A;Q1011L). The gist of the method:
(§1)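 Pumilio-1 PUF domain libraries, randomized at the three base-contacting residues of each repeat, were co-expressed with matching RNA elements from a centromeric plasmid in strain YBZ-1, which carries a LexA–MS2 coat fusion and a HIS3 reporter. Transformants grew for four days on SC-Leu (input) or on SC-Leu-His + 0.5 mM 3-AT (selection), and the repeat regions were PCR-amplified and Illumina-sequenced. The interaction score is the log change in variant frequency from input to selection. That logarithm is base 2, with a pseudocount of 1 where a variant was absent.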

Test [2] has as its target PUM1 PUF domain R5-NIA (Homo sapiens, UniProt Q14671 828-1176, C1007N;R1008I;Q1011A). Put shortly:
as §1

Test [3] concerns the target PUM1 PUF domain R3-TRP (Homo sapiens, UniProt Q14671 828-1176, C935T;Q939P). Put shortly:
as §1

The target in test [4] is PUM1 PUF domain R4-WGW (Homo sapiens, UniProt Q14671 828-1176, N971W;H972G;Q975W). The gist of the method: as §1
For test [5], the target named is PUM1 PUF domain R5-LHR (Homo sapiens, UniProt Q14671 828-1176, C1007L;R1008H;Q1011R). The gist of the method:
as §1

The target of test [6] is PUM1 PUF domain R3-FWR (Homo sapiens, UniProt Q14671 828-1176, C935F;R936W;Q939R). The gist of the method:
as §1

The target in test [7] is PUM1 PUF domain R8-TRR (Homo sapiens, UniProt Q14671 828-1176, N1122T;Y1123R;Q1126R). The gist of the method:
as §1

Test [8] has as its target PUM1 PUF domain R3-GFD (Homo sapiens, UniProt Q14671 828-1176, C935G;R936F;Q939D). The gist of the method:
as §1

For test [9], the target named is PUM1 PUF domain R3-PRE (Homo sapiens, UniProt Q14671 828-1176, C935P;Q939E). Put shortly:
as §1

For test [10], the target named is PUM1 PUF domain R3-GHG (Homo sapiens, UniProt Q14671 828-1176, C935G;R936H;Q939G). The gist of the method: as §1
The target in test [11] is T1, PUM1 PUF domain R6-RWR (Homo sapiens, UniProt Q14671 828-1176, N1043R;Y1044W;Q1047R).
T1 sequence: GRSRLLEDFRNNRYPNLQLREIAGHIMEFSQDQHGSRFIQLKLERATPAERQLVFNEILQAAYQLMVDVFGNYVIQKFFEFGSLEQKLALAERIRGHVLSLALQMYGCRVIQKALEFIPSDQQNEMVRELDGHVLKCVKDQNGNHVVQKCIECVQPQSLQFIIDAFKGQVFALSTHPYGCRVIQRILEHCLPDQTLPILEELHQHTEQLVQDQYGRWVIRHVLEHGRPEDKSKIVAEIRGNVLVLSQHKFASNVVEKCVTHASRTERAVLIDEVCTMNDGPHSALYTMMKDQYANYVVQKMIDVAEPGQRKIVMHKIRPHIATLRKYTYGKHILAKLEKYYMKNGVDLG
Put shortly: as §1

Test [12] concerns the target PUM1 PUF domain R4-PHQ (Homo sapiens, UniProt Q14671 828-1176, N971P). Put shortly:
as §1

Test [13] addresses PUM1 PUF domain R4-FNL (Homo sapiens, UniProt Q14671 828-1176, N971F;H972N;Q975L). The gist of the method: as §1
The target in test [14] is PUM1 PUF domain R4-AWP (Homo sapiens, UniProt Q14671 828-1176, N971A;H972W;Q975P). The gist of the method:
as §1

For test [15], the target named is T2, PUM1 PUF domain R6-SWQ (Homo sapiens, UniProt Q14671 828-1176, N1043S;Y1044W).
T2 sequence: T1 sequence with R216S, R220Q
Put shortly:
as §1

The target of test [16] is PUM1 PUF domain R2-VYP (Homo sapiens, UniProt Q14671 828-1176, N899V;Q903P). The gist of the method:
as §1

Test [17] has as its target PUM1 PUF domain R1-KKT (Homo sapiens, UniProt Q14671 828-1176, S863K;R864K;Q867T). Put shortly: as §1
In test [18] the target is PUM1 PUF domain R7-CCR (Homo sapiens, UniProt Q14671 828-1176, S1079C;N1080C;E1083R). Put shortly:
as §1

Test [19] addresses PUM1 PUF domain R7-CWP (Homo sapiens, UniProt Q14671 828-1176, S1079C;N1080W;E1083P). The gist of the method:
as §1

Test [20] concerns the target PUM1 PUF domain R5-SEQ (Homo sapiens, UniProt Q14671 828-1176, C1007S;R1008E). Put shortly:
as §1

For “GGCUAGAACUAGUGGAUCCCCCGGCGCCCGGCGGCUCGAGCCCGGGUAAGUGUUAAUAGUCUGCAUGCCGCCGGGCGCCAUGCCUGCAGGUCGACUCUAGAAAACAUG”, the binding signal in [1] is 3.43 log2 enrichment (interaction score); in test [2], 4.96 log2 enrichment (interaction score).

On to “GGCUAGAACUAGUGGAUCCCCCGGCGCCCGGCGGCUCGAGCCCGGGUAAGUGUAAAUAGUCUGCAUGCCGCCGGGCGCCAUGCCUGCAGGUCGACUCUAGAAAACAUG”, for which the binding signal in test [3] was 4.51 log2 enrichment (interaction score); in test [4], 3.2 log2 enrichment (interaction score); in test [5], 3.11 log2 enrichment (interaction score); in [6], 0.88 log2 enrichment (interaction score); in test [7], 1.14 log2 enrichment (interaction score); in test [8] it was 5.65 log2 enrichment (interaction score). Moreover, the values for the binding signal in [9], in test [10] and in test [11] were 3.66 log2 enrichment (interaction score), 3.44 log2 enrichment (interaction score) and 6.07 log2 enrichment (interaction score), respectively.

Consider “GGCUAGAACUAGUGGAUCCCCCGGCGCCCGGCGGCUCGAGCCCGGGUAAGUGUAUAUAGUCUGCAUGCCGCCGGGCGCCAUGCCUGCAGGUCGACUCUAGAAAACAUG”, for which the binding signal is 7.3 log2 enrichment (interaction score) in [12], 3.62 log2 enrichment (interaction score) in test [4], 3.56 log2 enrichment (interaction score) in test [13] and 6.43 log2 enrichment (interaction score) in test [14].

“GGCUAGAACUAGUGGAUCCCCCGGCGCCCGGCGGCUCGAGCCCGGGUAAGUGGAAAUAGUCUGCAUGCCGCCGGGCGCCAUGCCUGCAGGUCGACUCUAGAAAACAUG”: the binding signal is 3.61 log2 enrichment (interaction score) in test [15] and 1.16 log2 enrichment (interaction score) in test [11].

“GGCUAGAACUAGUGGAUCCCCCGGCGCCCGGCGGCUCGAGCCCGGGUAAGUGUAAAAAGUCUGCAUGCCGCCGGGCGCCAUGCCUGCAGGUCGACUCUAGAAAACAUG”: the binding signal in test [16] is 3.97 log2 enrichment (interaction score).

Regarding “GGCUAGAACUAGUGGAUCCCCCGGCGCCCGGCGGCUCGAGCCCGGGUAAGUGUAAAUCGUCUGCAUGCCGCCGGGCGCCAUGCCUGCAGGUCGACUCUAGAAAACAUG”, the binding signal in [17] is 3.84 log2 enrichment (interaction score).

For the sequence “GGCUAGAACUAGUGGAUCCCCCGGCGCCCGGCGGCUCGAGCCCGGGUAAGUGUCAAUAGUCUGCAUGCCGCCGGGCGCCAUGCCUGCAGGUCGACUCUAGAAAACAUG”, the binding signal in test [1] is 3.48 log2 enrichment (interaction score).

With “GGCUAGAACUAGUGGAUCCCCCGGCGCCCGGCGGCUCGAGCCCGGGUAAGUCUAAAUAGUCUGCAUGCCGCCGGGCGCCAUGCCUGCAGGUCGACUCUAGAAAACAUG”, the binding signal in test [18] is 3.07 log2 enrichment (interaction score).

For the sequence “GGCUAGAACUAGUGGAUCCCCCGGCGCCCGGCGGCUCGAGCCCGGGUAAGUUUAAAUAGUCUGCAUGCCGCCGGGCGCCAUGCCUGCAGGUCGACUCUAGAAAACAUG”, the binding signal in test [19] was 4.38 log2 enrichment (interaction score).

As to “GGCUAGAACUAGUGGAUCCCCCGGCGCCCGGCGGCUCGAGCCCGGGUAAGCGUAAAUAGUCUGCAUGCCGCCGGGCGCCAUGCCUGCAGGUCGACUCUAGAAAACAUG”, the binding signal in [7] was 2.73 log2 enrichment (interaction score).

For “GGCUAGAACUAGUGGAUCCCCCGGCGCCCGGCGGCUCGAGCCCGGGUAAGUGAAAAUAGUCUGCAUGCCGCCGGGCGCCAUGCCUGCAGGUCGACUCUAGAAAACAUG”, the binding signal in test [15] was 2.27 log2 enrichment (interaction score); in test [11], 4.83 log2 enrichment (interaction score).

Take “GGCUAGAACUAGUGGAUCCCCCGGCGCCCGGCGGCUCGAGCCCGGGUAAGUGUACAUAGUCUGCAUGCCGCCGGGCGCCAUGCCUGCAGGUCGACUCUAGAAAACAUG”: the binding signal is 2.14 log2 enrichment (interaction score) in [12], 2 log2 enrichment (interaction score) in [4], 1.89 log2 enrichment (interaction score) in test [13] and 5.02 log2 enrichment (interaction score) in [14].

“GGCUAGAACUAGUGGAUCCCCCGGCGCCCGGCGGCUCGAGCCCGGGUAAGUGUAAUUAGUCUGCAUGCCGCCGGGCGCCAUGCCUGCAGGUCGACUCUAGAAAACAUG”: the binding signal in [3] was 1.29 log2 enrichment (interaction score); in test [6], 2.94 log2 enrichment (interaction score); in test [10], 1.43 log2 enrichment (interaction score).

Turning to “GGCUAGAACUAGUGGAUCCCCCGGCGCCCGGCGGCUCGAGCCCGGGUAAGUGCAAAUAGUCUGCAUGCCGCCGGGCGCCAUGCCUGCAGGUCGACUCUAGAAAACAUG”, the binding signal in test [11] is 1.4 log2 enrichment (interaction score).

Turning to “GGCUAGAACUAGUGGAUCCCCCGGCGCCCGGCGGCUCGAGCCCGGGUAAGUGUAAGUAGUCUGCAUGCCGCCGGGCGCCAUGCCUGCAGGUCGACUCUAGAAAACAUG”, the binding signal in [9] was 4.92 log2 enrichment (interaction score); in test [10], 1.95 log2 enrichment (interaction score).

As to “GGCUAGAACUAGUGGAUCCCCCGGCGCCCGGCGGCUCGAGCCCGGGUAAGUGUGAAUAGUCUGCAUGCCGCCGGGCGCCAUGCCUGCAGGUCGACUCUAGAAAACAUG”, in test [20], the binding signal is 3.78 log2 enrichment (interaction score).
